{"source": "PubChem BioAssay (NCI)", "note": "Compounds without any hit were thinned out: in the full panel of roughly 83,000, 20% have a hit.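 How to read the values: 0–100, growth inhibition (40 = 60% inhibited); 0, no net growth; -100 to 0, cell death (-40 = 40% of starting cells died; -100 = all dead).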 Unmarked numbers belong to inactive results. The source made the active and inactive calls. Rule for the calls: active = growth percent below 10; inactive = the rest."}
{"tested_on": "NCI-H460 lung", "test": "NCI-60 one-dose screen, 48 h (100 = growth as untreated, 0 = no growth, -100 = all killed)", "settings": "10 µM unless noted"}
{"smiles": "CCN1CCN(C(=S)SCC(=O)Nc2nc3ccc(OC)cc3s2)CC1", "growth": "113%"}
{"smiles": "COc1ccc(-c2nc3sc(C)nn3c2-c2nc3cc(C)c(C)cc3[nH]2)cc1", "growth": "99.9%"}
{"smiles": "CCCCC1COc2cccc3c(SCC(=O)N(C)c4cccc5ccccc45)cc[n+]1c23", "note": "(stereo not given)", "growth": "107%"}
{"smiles": "O=C1NC(=O)C(CSc2ccccc2)(c2ccccc2)N1", "note": "(stereo not given)", "growth": "118%"}
{"smiles": "O=C1c2ccccc2-c2nnc(-c3ccc(Br)cc3)cc21", "growth": "81.6%"}
{"smiles": "O=c1c2cc(F)ccc2oc2c(NCCNCCO)nc3ccccc3c12", "growth": "13.1%"}
{"smiles": "CCCCCn1c(=N)n(CC(O)COc2cccc(C)c2)c2ccccc21", "note": "(stereo not given)", "growth": "0.388% (active)"}
{"smiles": "Cc1ccccc1-n1nnc(C(=O)Nc2ccc(-c3ccccc3)cn2)c1C", "growth": "61.9% [50 µM]"}
{"smiles": "O=C(N/N=C/c1ccc(OC(F)F)c(OC2CCCC2)c1)c1cnn2c1NC(c1ccccc1)C2", "note": "(stereo not given)", "growth": "82.4%"}
{"smiles": "O=C(NCc1ccc(F)cc1)C1CN(c2ccc(Cl)cc2)N(c2ccc(Cl)cc2)C1=O", "note": "(stereo not given)", "growth": "48%"}
{"smiles": "O=C1CCC(N2Cc3c(C#CCCCNC(=O)c4cc5c(o4)C(=O)c4ccccc4C5=O)cccc3C2=O)C(=O)N1", "note": "(stereo not given)", "growth": "-82% (active)"}
{"smiles": "Nc1cccc2c(=S)c3ccccc3[nH]c12", "growth": "95.7%"}
{"smiles": "Cc1ccc(NS(=O)(=O)c2ccc(-c3cnc(C4CC4)o3)cc2)cc1", "growth": "7.82% (active)"}
{"smiles": "N#Cc1c(-c2cccc(F)c2)cc(-c2ccc(Br)s2)[nH]c1=O", "growth": "38.6%"}
{"smiles": "O=C1c2ccccc2-c2cn(Cc3ccccc3)c3cccc(c23)C1c1cccnc1", "note": "(stereo not given)", "growth": "23.2%"}
{"smiles": "COc1cc2cc(Oc3ccc(NC(=O)Nc4cccc(C(F)(F)F)c4)cc3)c(C)nc2cc1OCCN1CCCCC1", "growth": "-84.2% (active)"}
{"smiles": "CCC(=O)Nc1nnc(Cc2ccc(OC)c(OC)c2)s1", "growth": "-43.7% (active)"}
{"smiles": "O=c1[nH]c(=S)c2c(n1CCCO)CCC2", "growth": "107%"}
{"smiles": "CC(C)(C)[Si](C)(C)OC1[C@@H](COC(=O)NC(=O)CCl)O[C@@H](n2cnc3c(N)ncnc32)[C@H]1O[Si](C)(C)C(C)(C)C", "note": "(stereo not given in full)", "growth": "64.6%"}
{"smiles": "Cc1ccccc1-n1nnc(C(=O)Nc2nc(-c3ccccc3)c(-c3ccccc3)s2)c1C", "growth": "73.2% [50 µM]"}
{"smiles": "Oc1ccc2ccccc2c1C1NN=C(c2ccccc2)S1", "note": "(stereo not given)", "growth": "-27.8% (active)"}
{"smiles": "CCCCCCCC/C=C\\CCCCCCCCOc1cccc(CC(=O)NCC[N+]2(C)CCOCC2)c1", "growth": "67%"}
{"smiles": "CCC(C)Oc1cc(/C=N/NC(=O)c2cnn3c2NC(c2ccccc2)C3)ccc1OC", "note": "(stereo not given)", "growth": "11.5%"}
{"smiles": "COc1ccc(OC2=CC(=O)c3ccc(C)nc3C2=O)cc1", "growth": "86.1%"}
{"smiles": "COc1ccc(/C=C2\\SC(=O)N(CN3CCN(c4cc5c(cc4F)c(=O)c(C(=O)O)cn5C4CC4)CC3)C2=O)cc1", "growth": "104%"}
